# Results filed as inconclusive are left out. Unmarked numbers belong to inactive results. Calls of active or inactive are those of the source. Calls follow the shape of the dose curve; as a rule, active = well fitted inhibition curve with a large enough effect; inconclusive = small, poorly fitted or top-dose-only effect; inactive = flat fitted curve, though single readings scatter.
# System: N140
# Experiment: qHTS profiling for inhibitors of Plasmodium falciparum proliferation (AID 504749); also: nearly all actives have a fitted effect of over 60% in size;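 as to activity, negative = inhibition: 0% = DMSO vehicle and full inhibition = artemisinin control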
# Conditions: P. falciparum in erythrocytes, SYBR Green DNA, 72 h; series mostly up to 12.8 µM; activity, negative = inhibition: at the top concentration
# Procedure, shortened: (§1)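 Three-day growth assay of blood-stage parasites in erythrocytes (0.3% parasitemia, 2.5% hematocrit) at 37 C, 5% CO2, quantified by SYBR Green DNA staining after overnight detergent lysis.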
# Potency is read from the fitted curve at half-maximal effect.
SMILES,Potency,"activity, negative = inhibition"
COc1cc(N[C@@H](C)CCCN)c2ncccc2c1,2.82 µM (active),–
C=Cc1c(C)c2cc3nc(cc4[nH]c(cc5nc(cc1[nH]2)C(C)=C5CCC(=O)O)c(CCC(=O)OC)c4C)[C@@]1(C)C3=CC=C(C(=O)OC)[C@H]1C(=O)OC (tested in a mixture with another compound),7.08 µM (active),–
O=C(OC[C@@H](O)CO)c1ccccc1Nc1ccnc2cc(Cl)ccc12,–,-20%
CO[C@]1(NC(=O)[C@H](C(=O)O)c2ccc(O)cc2)C(=O)N2C(C(=O)O)=C(CSc3nnnn3C)CO[C@H]21,–,1.63%
COc1ccc2c(c1)N(C[C@@H](C)CN(C)C)c1ccccc1S2,–,1.09%
CCC(C)(C)C(=O)O[C@@H]1C[C@H](C)C=C2C=C[C@H](C)[C@@H](CC[C@H]3C[C@@H](O)CC(=O)O3)[C@H]21,–,-24%
COC(=O)[C@@H]1[C@@H]2C[C@H]3c4[nH]c5cc(OC)ccc5c4CCN3C[C@@H]2C[C@H](OC(=O)/C=C\c2cc(OC)c(OC)c(OC)c2)[C@H]1OC,3.55 µM (active),–
CC=C(/C(=C/C)c1ccc(O)cc1)c1ccc(O)cc1,–,-6.63%
CC1(C)S[C@@H]2[C@H](NC(=O)[C@@H](N)c3ccccc3)C(=O)N2[C@H]1C(=O)O[C@H]1OC(=O)c2ccccc21,–,5.35%

# System: P93_24
# Experiment: as above
# Conditions: P. falciparum in erythrocytes, SYBR Green DNA, 72 h; series mostly up to 12.8 µM; activity, negative = inhibition: at the top concentration
# Procedure, shortened: as §1
SMILES,Potency,"activity, negative = inhibition"
COc1cc(N[C@@H](C)CCCN)c2ncccc2c1,1 µM (active),–
C=Cc1c(C)c2cc3nc(cc4[nH]c(cc5nc(cc1[nH]2)C(C)=C5CCC(=O)O)c(CCC(=O)OC)c4C)[C@@]1(C)C3=CC=C(C(=O)OC)[C@H]1C(=O)OC (tested in a mixture with another compound),8.91 µM (active),–
O=C(OC[C@@H](O)CO)c1ccccc1Nc1ccnc2cc(Cl)ccc12,–,-7.22%
CO[C@]1(NC(=O)[C@H](C(=O)O)c2ccc(O)cc2)C(=O)N2C(C(=O)O)=C(CSc3nnnn3C)CO[C@H]21,–,-2.05%
COc1ccc2c(c1)N(C[C@@H](C)CN(C)C)c1ccccc1S2,–,-16.9%
CCC(C)(C)C(=O)O[C@@H]1C[C@H](C)C=C2C=C[C@H](C)[C@@H](CC[C@H]3C[C@@H](O)CC(=O)O3)[C@H]21,–,-27.6%
COC(=O)[C@@H]1[C@@H]2C[C@H]3c4[nH]c5cc(OC)ccc5c4CCN3C[C@@H]2C[C@H](OC(=O)/C=C\c2cc(OC)c(OC)c(OC)c2)[C@H]1OC,3.16 µM (active),–
CC=C(/C(=C/C)c1ccc(O)cc1)c1ccc(O)cc1,–,-4.38%
CC1(C)S[C@@H]2[C@H](NC(=O)[C@@H](N)c3ccccc3)C(=O)N2[C@H]1C(=O)O[C@H]1OC(=O)c2ccccc21,–,10.9%

# System: P94_40
# Experiment: as above
# Conditions: P. falciparum in erythrocytes, SYBR Green DNA, 72 h; series mostly up to 12.8 µM; activity, negative = inhibition: at the top concentration
# Procedure, shortened: as §1
SMILES,Potency,"activity, negative = inhibition"
COc1cc(N[C@@H](C)CCCN)c2ncccc2c1,1.41 µM (active),–
C=Cc1c(C)c2cc3nc(cc4[nH]c(cc5nc(cc1[nH]2)C(C)=C5CCC(=O)O)c(CCC(=O)OC)c4C)[C@@]1(C)C3=CC=C(C(=O)OC)[C@H]1C(=O)OC (tested in a mixture with another compound),3.55 µM (active),–
O=C(OC[C@@H](O)CO)c1ccccc1Nc1ccnc2cc(Cl)ccc12,–,-18.9%
CO[C@]1(NC(=O)[C@H](C(=O)O)c2ccc(O)cc2)C(=O)N2C(C(=O)O)=C(CSc3nnnn3C)CO[C@H]21,–,2.83%
COc1ccc2c(c1)N(C[C@@H](C)CN(C)C)c1ccccc1S2,–,-26.6%
CCC(=O)[C@@]1(C)[C@H](C)C[C@@H]2[C@@H]3CCC4=CC(=O)C=C[C@@]4(C)[C@H]3[C@H](O)C[C@]21C,–,-0.371%
CC=C(/C(=C/C)c1ccc(O)cc1)c1ccc(O)cc1,–,-0.212%
CC1(C)S[C@@H]2[C@H](NC(=O)[C@@H](N)c3ccccc3)C(=O)N2[C@H]1C(=O)O[C@H]1OC(=O)c2ccccc21,–,11.6%

# System: PAD
# Experiment: as above
# Conditions: P. falciparum in erythrocytes, SYBR Green DNA, 72 h; series mostly up to 12.8 µM; activity, negative = inhibition: at the top concentration
# Procedure, shortened: as §1
SMILES,"activity, negative = inhibition",Potency
CCO[C@H]1O[C@@H]([C@H](COCc2ccccc2)OCc2ccccc2)[C@@H](OCc2ccccc2)[C@H]1O,-25.4%,–
COc1cc(N[C@@H](C)CCCN)c2ncccc2c1,–,0.891 µM (active)
C=Cc1c(C)c2cc3nc(cc4[nH]c(cc5nc(cc1[nH]2)C(C)=C5CCC(=O)O)c(CCC(=O)OC)c4C)[C@@]1(C)C3=CC=C(C(=O)OC)[C@H]1C(=O)OC (tested in a mixture with another compound),–,1.41 µM (active)
CO[C@]1(NC(=O)[C@H](C(=O)O)c2ccc(O)cc2)C(=O)N2C(C(=O)O)=C(CSc3nnnn3C)CO[C@H]21,16.6%,–
COc1ccc2c(c1)N(C[C@@H](C)CN(C)C)c1ccccc1S2,-9.76%,–
CCC(=O)[C@@]1(C)[C@H](C)C[C@@H]2[C@@H]3CCC4=CC(=O)C=C[C@@]4(C)[C@H]3[C@H](O)C[C@]21C,8.06%,–
CCN(CC)[C@@H](C)CN1c2ccccc2Sc2ccccc21,-29.5%,–
CC=C(/C(=C/C)c1ccc(O)cc1)c1ccc(O)cc1,3.63%,–
CC1(C)S[C@@H]2[C@H](NC(=O)[C@@H](N)c3ccccc3)C(=O)N2[C@H]1C(=O)O[C@H]1OC(=O)c2ccccc21,4.13%,–

# Reference: PubChem BioAssay (NCATS)
